Molecules are shown by their SMILES. Records with an inconclusive call do not appear. Active and inactive are the calls of the source. Calls come from the whole dose curve.

Assay [1] in a line: Primary qHTS for inhibitors of SARS-S pseudo-typed particle cell entry (AID 1479145). Note: nearly all actives have a fitted effect of over 45% in size. Note: potency is the fitted concentration of half-maximal effect.
Assay [2] can be described thus: Primary qHTS for Huh7 cytotoxicity: counterscreen for inhibitors of MERS-S pseudotyped particle cell entry (AID 1479147). Note: potency is the fitted concentration of half-maximal effect.
Assay [3] in a line: Primary qHTS for Vero E6 cytotoxicity: counterscreen for inhibitors of SARS-S pseudo-typed particle cell entry (AID 1479150). Note: potency is the fitted concentration of half-maximal effect.
The nature of assay [4]: Primary qHTS for inhibitors of MERS-S pseudo-typed particle cell entry (AID 1479149). Note: nearly all actives have a fitted effect of over 60% in size. Note: potency is the fitted concentration of half-maximal effect.
Assay [5] in a line: Confirmatory qHTS for VERO E6 Cytotoxicity Assay: Counterscreen for SARS-CoV-2 CPE Assay (AID 1508605). Note: series mostly up to about 20 µM; nearly all actives have a fitted effect of over 60% in size.

`COc1ccc(-c2cc(C(F)F)nn2-c2ccc(S(N)(=O)=O)cc2)cc1F`: the Potency entry in assay [1], in assay [2] and in assay [3] was “inactive” each time.

With `CCC(CN)=C(c1ccccc1)c1ccccc1`, the Potency entry in assay [1], in assay [2] and in assay [3] was “inactive” in each case.

Consider `CCN(CC)CC(=O)Nc1c(C)cccc1C(=O)OC`, for which the Potency entry in assay [1], in assay [2], in assay [4] and in assay [3] was “inactive” each time.

For `OCC(CO)N[C@H]1C[C@](O)(CO)[C@@H](O)[C@H](O)[C@H]1O`, the Potency result in assay [1], in assay [2], in assay [4] and in assay [3] was “inactive” each time.

On to `O=C(NN1CCCC1)NS(=O)(=O)c1ccc(Cl)cc1`, for which the Potency result in assay [1], in assay [2], in assay [4] and in assay [3] was “inactive” each time.

As to `CCN(CCCc1ccccc1)CCCc1ccccc1`, the Potency result in assay [1], in assay [2] and in assay [3] was “inactive” each time.

Take `NC(=O)c1ncn([C@@H]2O[C@H](CO)[C@@H](O)[C@H]2O)c1N`: the Potency entry in assay [1], in assay [2] and in assay [3] was “inactive” each time.

Regarding `CC(C)(C)CC(=O)OCC(=O)[C@@]1(O)CC[C@H]2[C@@H]3CCC4=CC(=O)C=C[C@]4(C)[C@H]3[C@@H](O)C[C@@]21C`, the Potency entry in assay [1], in assay [2], in assay [4] and in assay [3] was “inactive” throughout.

Turning to `O=c1ccc2ccccc2o1`, the Potency result in assay [1], in assay [2], in assay [4] and in assay [3] was “inactive” in each case.

As for `CN1C(=O)CC(c2ccccc2)C1=O` (stereo not given), the Potency entry in assay [1], in assay [2], in assay [4] and in assay [3] was “inactive” each time.

Regarding `O=C(O)CNC(=O)c1ccccc1I`, the Potency result in assay [1], in assay [2] and in assay [3] was “inactive” throughout.

Take `COc1ccc2[nH]c(S(=O)Cc3ncc(C)c(OC)c3C)nc2n1` (stereo not given): the Potency in assay [1] is 20 µM (active). In addition, the Potency entry in assay [2] and in assay [3] was “inactive” in each case.

For `CC(C)(C)c1ccc(C(O)CCCN2CCC(C(O)(c3ccccc3)c3ccccc3)CC2)cc1` (stereo not given), the Potency entry in assay [1], in assay [2] and in assay [3] was “inactive” in each case.

For the compound `C=CCCCCCCCCC(=O)O`, the Potency result in assay [1], in assay [2], in assay [4] and in assay [3] was “inactive” in each case.

Take `CCCN(CCC)C(=O)C(CCC(=O)O)NC(=O)c1ccccc1` (stereo not given): the Potency result in assay [1], in assay [2], in assay [4] and in assay [3] was “inactive” throughout.

For `CC(C)C(=O)Nc1cccc(C2CN3CCSC3=N2)c1` (stereo not given), the Potency result in assay [1], in assay [2] and in assay [3] was “inactive” in each case.

In the case of `N[C@H](Cc1c[nH]c2ccccc12)C(=O)O`, the Potency result in assay [1], in assay [2], in assay [4] and in assay [3] was “inactive” each time.

For the compound `CCOc1c(N2CCOCC2)cnn(C)c1=O`, the Potency entry in assay [1], in assay [2], in assay [4] and in assay [3] was “inactive” each time.

With `CN1C[C@H](C(=O)N[C@]2(C)O[C@@]3(O)[C@@H]4CCCN4C(=O)[C@H](Cc4ccccc4)N3C2=O)C[C@@H]2c3cccc4[nH]cc(c34)C[C@H]21`, the Potency entry in assay [1], in assay [2] and in assay [3] was “inactive” each time.

On to `CCOC(=O)Cn1cccc1-c1nc(-c2ccc(OC)cc2)c(-c2ccc(OC)cc2)s1`, for which the Potency in assay [1] was 14.1 µM (active). The Potency entry in assay [2] and in assay [3] was “inactive” in each case.

Consider `CC(C)[C@@H]1CC[C@@H](C)CC1=O`, for which the Potency entry in assay [1], in assay [2] and in assay [3] was “inactive” throughout.

For `C1CCN2C[C@@H]3C[C@@H](CN4CCCC[C@@H]34)[C@H]2C1`, the Potency result in assay [2], in assay [4] and in assay [3] was “inactive” each time.

`CCCCOc1cc(C(=O)NCCN(CC)CC)c2ccccc2n1`: the Potency in assay [1] was 14.1 µM (active). Also, the Potency result in assay [3] and in assay [5] was “inactive” throughout.

`CC1=C(C(=O)OC(C)C)C(c2cccc([N+](=O)[O-])c2)C(C(=O)OC2CN(C(c3ccccc3)c3ccccc3)C2)=C(N)N1` (stereo not given): the Potency result in assay [2] and in assay [4] was “inactive” throughout.

As for `O=C(Nc1ccc([N+](=O)[O-])cc1Cl)c1cc(Cl)ccc1O`, the Potency in assay [1] was 0.501 µM (active); in assay [4] it was 2 µM (active); in assay [3], 1.58 µM (active).

With `O=C(O)c1cccc(-c2noc(-c3ccccc3F)n2)c1`, the Potency result in assay [1] and in assay [4] was “inactive” throughout.

As for `Cc1cc2nc3ccc(=[N+](C)C)cc-3sc2cc1N`, the figures for the Potency in assay [1] and in assay [4] were 14.1 µM (active) and 17.8 µM (active), respectively.

For the compound `N=C(N)c1ccc2cc(OC(=O)c3ccc(N=C(N)N)cc3)ccc2c1`, the Potency result in assay [1], in assay [2] and in assay [3] was “inactive” throughout.

As to `Clc1ccccc1C(c1ccccc1)(c1ccccc1)n1ccnc1`, the Potency result in assay [2] is “inactive”.

`CNC[C@H](O)c1ccc(O)c(O)c1`: the Potency result in assay [1], in assay [4] and in assay [3] was “inactive” in each case.

Regarding `CCN(CC)CCCN(c1ccccc1)C1Cc2ccccc2C1`, in assay [1], the Potency is 17.8 µM (active). Also, in assay [3], the Potency entry was “inactive”.

On to `N=C(N)c1ccc(OCCCOc2ccc(C(=N)N)cc2)cc1`, for which the Potency entry in assay [2] was “inactive”.

As to `COc1ccc(-c2nc3ccc(C4=NNC(=O)CC4C)cc3[nH]2)cc1` (stereo not given), the Potency result in assay [1], in assay [4] and in assay [3] was “inactive” in each case.

`C#C[C@]1(O)CC[C@H]2[C@@H]3CCc4cc(O)ccc4[C@H]3CC[C@@]21C`: the Potency result in assay [1] and in assay [3] was “inactive” in each case.

In the case of `CCCCCCCCCCCCOCCOCCOCCOCCOCCOCCOCCOCCOCCO`, in assay [2], the Potency result is “inactive”. The Potency in assay [4] was 8.91 µM (active).

For `C[n+]1cc2c3c(ccc2c2ccc4cc5c(cc4c21)OCO5)OCO3`, the Potency in assay [2] is 8.91 µM (active).

With `CCCCCCc1ccc(O)cc1O`, the Potency entry in assay [1] and in assay [3] was “inactive” each time. Further, the Potency in assay [4] is 0.891 µM (active).

With `Oc1c(Cl)cc(Cl)cc1Sc1cc(Cl)cc(Cl)c1O`, the Potency entry in assay [2] was “inactive”.

For the origin of these results see PubChem BioAssay (NCATS).
